Data on 39 molecules can be found in ChEMBL document CHEMBL3988442, “University of Dundee, Small-Polar-MMV Screening Library” (2021).

The target in the assay is T1, Tyrosyl-tRNA synthetase, putative (Trypanosoma cruzi (strain CL Brener)) (UniProt Q4DSP6).
T1 sequence (whole entry): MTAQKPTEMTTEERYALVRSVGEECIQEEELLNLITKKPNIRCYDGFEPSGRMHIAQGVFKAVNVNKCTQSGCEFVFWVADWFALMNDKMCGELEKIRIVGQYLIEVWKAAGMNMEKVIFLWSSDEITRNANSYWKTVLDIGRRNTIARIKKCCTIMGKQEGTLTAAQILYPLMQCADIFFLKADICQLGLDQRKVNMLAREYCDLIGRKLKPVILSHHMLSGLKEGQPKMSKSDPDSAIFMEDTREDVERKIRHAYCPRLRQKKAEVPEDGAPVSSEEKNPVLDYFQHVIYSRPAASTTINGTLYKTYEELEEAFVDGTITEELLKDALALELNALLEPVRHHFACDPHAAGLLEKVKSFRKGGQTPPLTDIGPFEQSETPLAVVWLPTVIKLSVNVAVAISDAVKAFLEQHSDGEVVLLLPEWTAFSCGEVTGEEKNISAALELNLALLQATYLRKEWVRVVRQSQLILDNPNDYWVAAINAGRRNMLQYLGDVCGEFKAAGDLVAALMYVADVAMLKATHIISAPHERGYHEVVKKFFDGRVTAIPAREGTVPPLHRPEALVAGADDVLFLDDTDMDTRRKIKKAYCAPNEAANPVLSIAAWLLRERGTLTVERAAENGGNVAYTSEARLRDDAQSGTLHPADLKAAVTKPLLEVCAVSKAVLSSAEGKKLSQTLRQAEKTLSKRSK
Kind of assay: Trypanosoma cruzi tyrosyl tRNA synthetase (TcYRS) _High Tyrosine SOP. The assay is classed as functional. Also on record: scale not given: in the data most compounds retested in dose-response had high values. The note with it: 30 µM.
Regarding `Cc1cccc(CN2C(=O)CCC23CCN(Cc2cccn2C)CC3)n1`, the Percent Effect worked out at 9.66%.
The figure for `CN(C(=O)CN1CCOC(Cn2cccn2)C1)c1nccs1` (centres undefined) is 3.92%; for `c1cc(-c2nc(CN3CCn4c(nnc4C4CC4)C3)cs2)cs1` it is 2.39%; for `CS(=O)(=O)NCC1CCCN(C(=O)COCC(F)(F)F)C1` (centres undefined) it is 2.39%.
The figure for `COc1ccc(-c2nc(CN3CCc4c(ncn4C)C3)cs2)cc1` is 18.7%; for `Cc1cccc(CN2CCC3(CCN(c4ccccn4)C3)C2=O)c1` (centres undefined) it is 10.6%; for `CCCC(C)C(=O)N1CCC(n2cccc2C(=O)OC)CC1` (centres undefined) it is 2.94%.
The same measure for `O=C(NCC1CCOC1)Nc1ccc(OCC(F)(F)F)nc1` (centres undefined): 2.39%.
For `Cc1ncc(-c2ccnc(N3CCN(C)CC3)n2)c(-c2cccnc2)n1`, the Percent Effect was determined as 4.74%.
As for `Cc1cc(OCC(=O)N2CCCC(c3noc(C)n3)C2)no1` (centres undefined), the Percent Effect was -0.526%.
The same measure for `COc1ccc(OCCN(C)C(=O)NC(C)c2nncn2C)cc1` (centres undefined): 3.68%; for `CCc1ccsc1C(=O)N1CCN(C(=O)CC(F)(F)F)CC1`: 6.86%.
For `CC(C(=O)N1CCCC1)N1CCC(c2nccn2Cc2cscn2)CC1` (centres undefined), the Percent Effect came to 6.92%.
The figure for `CCC(=O)N1CCC(O)(c2ncc(OC)nc2OC)CC1` is 5.29%.
The figure for `O=C(c1cc(Cl)c2c(c1)OCCO2)N1CCCC(n2cncn2)C1` (centres undefined) is -0.526%.
Turning to `CN(C)CC1CN(Cc2nnc(-c3ccccc3Cl)o2)CCO1` (centres undefined), the Percent Effect was -3.68%.
The figure for `Cc1ccc(OCC(O)CN2CCC(Cn3cccn3)CC2)cc1` (centres undefined) is 10.8%; for `COCCN1CCCN(C(=O)NC(C)Cn2ccnc2)CC1` (centres undefined) it is 0%.
The figure for `CCc1nc(C2CCCN2C(=O)c2ccoc2C)no1` (centres undefined) is -0.478%; for `COc1cc(CNCc2ccc(NC(=O)NC(C)C)cc2)cc(OC)c1` it is 8.82%; for `Cc1cc(NC(=O)N(CC2CCOC2)C2CC2)no1` (centres undefined) it is 5.79%.
The figure for `COc1ccc(F)cc1C(=O)N(C)Cc1cc(C)on1` is 2.39%.
On to `CN(C)C(=O)N1C[C@H]2CCC[C@@]2(COc2ccccn2)C1`, for which the Percent Effect is -0.526%.
With `COc1ncc(C2CC(=O)NCc3nc4ccccn4c32)cn1` (centres undefined), the Percent Effect is 7.98%.
The figure for `Cn1nc2c(cc1=O)CN(Cc1nc(C(C)(C)C)no1)CC2` is 1.58%.
The figure for `Fc1cnc(N2CCOCC3(CCCN(c4nncs4)C3)C2)nc1` (centres undefined) is 1.58%; for `CN1CCCn2c(nc(CNC(=O)c3ccsc3)cc2=O)C1` it is 1.58%; for `Cc1ccc(-c2nc(CN3CCn4c(nnc4C4CC4)C3)co2)cc1` it is 6.84%.
As to `O=c1cc(Cn2cncn2)nc2n1CCCN(CC1CC1)C2`, the Percent Effect was 3.68%.
On to `CC(c1nc(C2CC2)no1)N1CCN(Cc2ccsc2)CC1` (centres undefined), for which the Percent Effect worked out at 4.31%.
The same measure for `O=c1c2ccccc2nc2n1C(CSc1ccc(Cl)cc1Cl)CN2` (centres undefined): 1.93%; for `CCc1cc(O)nc(C2CCCN2C(=O)c2cc(C)no2)n1` (centres undefined): -2.12%.
Turning to `CN(C)C(=O)CCC(=O)NCc1cccnc1-n1cnc2ccccc21`, the Percent Effect came to 1.6%.
The same measure for `CCc1nccn1C1CCCN(C(=O)Cc2ccc(OC)c(F)c2)C1` (centres undefined): 6.84%; for `CC(=O)N1C[C@@H](c2ccsc2)[C@@H]2CN(Cc3ccccc3)CC[C@@H]21`: 10.6%.
The figure for `CN(C)CC1CN(Cc2coc(-c3ccccc3Cl)n2)CCO1` (centres undefined) is 0.526%.
The figure for `CCNC(=O)[C@@H]1C[C@@H](NC(=O)Cc2ccncc2)CN1Cc1ccsc1` is 4.79%; for `CC(C)(C)C(O)CN1CCN(C(=O)c2cccc3[nH]ncc23)CC1` (centres undefined) it is 3.35%; for `CC(C)c1cc(N2CCN(c3ccc(O)cc3)CC2)n2nccc2n1` it is 27.1%.
